# In PubChem BioAssay AID1508601 (ICCB-Longwood Screening Facility, Harvard Medical School, 2020):
# Among all 5,700 compounds or so, about 85 (1%) were called active. The sample holds actives, similar compounds and a random draw of the others, so the mix is not that of the screen. Cut-off read from the data, not from the text of the source: active = p53-positive nuclei above about 36% (passing the limit was not always enough); inactive = the rest.
# Assays:
# [1] = p53 stabilisation in HPV-positive human cells, imaging, p53-positive nuclei imaging, 24 h, 48 h (AID 1508601); details: 24/48 h
# [2] = target: Cellular tumor antigen p53 (Homo sapiens) (UniProt P04637); assay: as above; details: 24/48 h, stronger effect = higher value
# [3] = measured here: cell number at 24 h, concentration not given here
# [4] = measured here: cell number at 48 h, concentration not given here
# [5] = measured here: p53 positive nuclei at 24 h, concentration not given here
# [6] = measured here: cell number at 24 h, Library stock concentration: 3.33 mM
# [7] = measured here: cell number at 48 h, Library stock concentration: 3.33 mM
# [8] = Library stock concentration: 3.33 mM
# [9] = measured here: p53 positive nuclei at 24 h, Library stock concentration: 3.33 mM
# [10] = measured here: cell number at 24 h, Library stock concentration: 10 mM
# [11] = measured here: cell number at 48 h, Library stock concentration: 10 mM
# [12] = Library stock concentration: 10 mM
# [13] = measured here: p53 positive nuclei at 24 h, Library stock concentration: 10 mM
# Chain of Cellular tumor antigen p53 (Homo sapiens) (P04637 whole entry, looked up): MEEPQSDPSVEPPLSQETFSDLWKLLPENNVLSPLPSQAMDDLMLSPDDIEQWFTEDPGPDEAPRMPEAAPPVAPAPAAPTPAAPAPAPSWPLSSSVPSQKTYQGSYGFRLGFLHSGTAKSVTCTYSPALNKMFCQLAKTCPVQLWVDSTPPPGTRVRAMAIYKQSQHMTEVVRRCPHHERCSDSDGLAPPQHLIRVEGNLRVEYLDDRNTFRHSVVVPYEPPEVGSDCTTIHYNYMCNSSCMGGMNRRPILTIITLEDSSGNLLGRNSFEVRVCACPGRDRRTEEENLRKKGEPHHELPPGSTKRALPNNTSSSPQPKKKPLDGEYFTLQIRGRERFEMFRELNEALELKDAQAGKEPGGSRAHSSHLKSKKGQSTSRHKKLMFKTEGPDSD
compound,measurement,setting,value
Cc1cc(C)c(/C=C2\C(=O)Nc3ccccc32)[nH]1,"nuclei count, normalised",[1]; [3],96.2%
same,"nuclei count, normalised",[1]; [4],102%
same,"p53-positive nuclei, normalised",[2]; concentration not given here,0.0559% (inactive)
same,"p53-positive nuclei, normalised",[2]; [5],0.0506%
Cc1cc(C)c(C=C2C(=O)Nc3ccccc32)[nH]1,"nuclei count, normalised",[1]; [6],116%
same,"nuclei count, normalised",[1]; [7],119%
same,"p53-positive nuclei, normalised",[2]; [8],-0.0521% (inactive)
same,"p53-positive nuclei, normalised",[2]; [9],-0.278%
COc1cc(=C2C=c3ccccc3=N2)[nH]c1=Cc1[nH]c(C)cc1C,"nuclei count, normalised","[1]; measured here: cell number at 24 h, Library stock concentration: 80 uM",104%
same,"nuclei count, normalised","[1]; measured here: cell number at 24 h, Library stock concentration: 400 uM",82.2%
same,"nuclei count, normalised","[1]; measured here: cell number at 24 h, Library stock concentration: 2 mM",74.9%
same,"nuclei count, normalised",[1]; [6],71.2%
same,"nuclei count, normalised",[1]; [10],65.9%
same,"nuclei count, normalised","[1]; measured here: cell number at 48 h, Library stock concentration: 80 uM",101%
same,"nuclei count, normalised","[1]; measured here: cell number at 48 h, Library stock concentration: 400 uM",75.4%
same,"nuclei count, normalised","[1]; measured here: cell number at 48 h, Library stock concentration: 2 mM",60.3%
same,"nuclei count, normalised",[1]; [7],61.8%
same,"nuclei count, normalised",[1]; [11],52.6%
same,"p53-positive nuclei, normalised",[2]; Library stock concentration: 80 uM,0.397% (inactive)
same,"p53-positive nuclei, normalised",[2]; Library stock concentration: 400 uM,74% (active)
same,"p53-positive nuclei, normalised",[2]; Library stock concentration: 2 mM,142% (active)
same,"p53-positive nuclei, normalised",[2]; [8],137% (active)
same,"p53-positive nuclei, normalised",[2]; [12],105% (active)
same,"p53-positive nuclei, normalised","[2]; measured here: p53 positive nuclei at 24 h, Library stock concentration: 80 uM",0.165%
same,"p53-positive nuclei, normalised","[2]; measured here: p53 positive nuclei at 24 h, Library stock concentration: 400 uM",72.4%
same,"p53-positive nuclei, normalised","[2]; measured here: p53 positive nuclei at 24 h, Library stock concentration: 2 mM",167%
same,"p53-positive nuclei, normalised",[2]; [9],159%
same,"p53-positive nuclei, normalised",[2]; [13],137%
Nc1ccn(C2C=C(CO)C(O)C2O)c(=O)n1 (stereo unspecified),"nuclei count, normalised","[1]; measured here: cell number at 24 h, Library stock concentration: 500 nM",108%
same,"nuclei count, normalised","[1]; measured here: cell number at 24 h, Library stock concentration: 1.5 uM",117%
same,"nuclei count, normalised","[1]; measured here: cell number at 24 h, Library stock concentration: 4.6 uM",110%
same,"nuclei count, normalised","[1]; measured here: cell number at 24 h, Library stock concentration: 13.7 uM",119%
same,"nuclei count, normalised","[1]; measured here: cell number at 24 h, Library stock concentration: 41 uM",115%
same,"nuclei count, normalised","[1]; measured here: cell number at 24 h, Library stock concentration: 123 uM",83.8%
same,"nuclei count, normalised","[1]; measured here: cell number at 24 h, Library stock concentration: 370 uM",70%
same,"nuclei count, normalised","[1]; measured here: cell number at 24 h, Library stock concentration: 1.111 mM",73.4%
same,"nuclei count, normalised","[1]; measured here: cell number at 24 h, Library stock concentration: 3.333 mM",65.6%
same,"nuclei count, normalised",[1]; [10],65.3%
same,"nuclei count, normalised","[1]; measured here: cell number at 48 h, Library stock concentration: 500 nM",109%
same,"nuclei count, normalised","[1]; measured here: cell number at 48 h, Library stock concentration: 1.5 uM",111%
same,"nuclei count, normalised","[1]; measured here: cell number at 48 h, Library stock concentration: 4.6 uM",111%
same,"nuclei count, normalised","[1]; measured here: cell number at 48 h, Library stock concentration: 13.7 uM",117%
same,"nuclei count, normalised","[1]; measured here: cell number at 48 h, Library stock concentration: 41 uM",105%
same,"nuclei count, normalised","[1]; measured here: cell number at 48 h, Library stock concentration: 123 uM",67.3%
same,"nuclei count, normalised","[1]; measured here: cell number at 48 h, Library stock concentration: 370 uM",54.3%
same,"nuclei count, normalised","[1]; measured here: cell number at 48 h, Library stock concentration: 1.111 mM",57.7%
same,"nuclei count, normalised","[1]; measured here: cell number at 48 h, Library stock concentration: 3.333 mM",52.7%
same,"nuclei count, normalised",[1]; [11],52%
same,"p53-positive nuclei, normalised",[2]; Library stock concentration: 500 nM,-0.14% (inactive)
same,"p53-positive nuclei, normalised",[2]; Library stock concentration: 1.5 uM,-0.145% (inactive)
same,"p53-positive nuclei, normalised",[2]; Library stock concentration: 4.6 uM,0.0813% (inactive)
same,"p53-positive nuclei, normalised",[2]; Library stock concentration: 13.7 uM,-0.00208% (inactive)
same,"p53-positive nuclei, normalised",[2]; Library stock concentration: 41 uM,-0.138% (inactive)
same,"p53-positive nuclei, normalised",[2]; Library stock concentration: 123 uM,0.289% (inactive)
same,"p53-positive nuclei, normalised",[2]; Library stock concentration: 370 uM,-0.0266% (inactive)
same,"p53-positive nuclei, normalised",[2]; Library stock concentration: 1.111 mM,0.668% (inactive)
same,"p53-positive nuclei, normalised",[2]; Library stock concentration: 3.333 mM,0.138% (inactive)
same,"p53-positive nuclei, normalised",[2]; [12],0.496% (inactive)
same,"p53-positive nuclei, normalised","[2]; measured here: p53 positive nuclei at 24 h, Library stock concentration: 500 nM",0.0935%
same,"p53-positive nuclei, normalised","[2]; measured here: p53 positive nuclei at 24 h, Library stock concentration: 1.5 uM",-0.093%
same,"p53-positive nuclei, normalised","[2]; measured here: p53 positive nuclei at 24 h, Library stock concentration: 4.6 uM",-0.13%
same,"p53-positive nuclei, normalised","[2]; measured here: p53 positive nuclei at 24 h, Library stock concentration: 13.7 uM",0.115%
same,"p53-positive nuclei, normalised","[2]; measured here: p53 positive nuclei at 24 h, Library stock concentration: 41 uM",-0.0784%
same,"p53-positive nuclei, normalised","[2]; measured here: p53 positive nuclei at 24 h, Library stock concentration: 123 uM",0.089%
same,"p53-positive nuclei, normalised","[2]; measured here: p53 positive nuclei at 24 h, Library stock concentration: 370 uM",0.146%
same,"p53-positive nuclei, normalised","[2]; measured here: p53 positive nuclei at 24 h, Library stock concentration: 1.111 mM",0.68%
same,"p53-positive nuclei, normalised","[2]; measured here: p53 positive nuclei at 24 h, Library stock concentration: 3.333 mM",0.184%
same,"p53-positive nuclei, normalised",[2]; [13],0.519%
CCCCC/C=C\C/C=C\C/C=C\CCCCCCC(=O)OC,"nuclei count, normalised",[1]; [3],114%
same,"nuclei count, normalised",[1]; [4],108%
same,"p53-positive nuclei, normalised",[2]; concentration not given here,0.0353% (inactive)
same,"p53-positive nuclei, normalised",[2]; [5],0.00725%
CCC(C)C(NC(=O)C(CCC(=O)O)NC(=O)C(CC(C)C)NC(=O)C1CN=C(C(N)C(C)C)S1)C(=O)NC1CCCCNC(=O)C(CC(N)=O)NC(=O)C(CC(=O)O)NC(=O)C(Cc2cnc[nH]2)NC(=O)C(Cc2ccccc2)NC(=O)C(C(C)CC)NC(=O)C(CCCN)NC1=O (stereo unspecified),"nuclei count, normalised",[1]; [6],97.5%
same,"nuclei count, normalised",[1]; [7],99%
same,"p53-positive nuclei, normalised",[2]; [8],-0.136% (inactive)
same,"p53-positive nuclei, normalised",[2]; [9],-0.227%
